# Measurements as given in PubChem BioAssay AID1347420 (Sanford-Burnham Center for Chemical Genomics, 2020).
# Hit rate of the full screen: of about 1,300 compounds, about 980 (75%) were called active. Roughly 4% stayed inconclusive and do not appear here. Some of the results follow.
# Molecular target: Sulfhydryl oxidase 1 (Homo sapiens) (UniProt O00391)
# Experiment: inhibition of human sulfhydryl oxidase QSOX1 – biochemical, HyperBlu H2O2 luminescence, HTS, primary screen (AID 1347420); also: values above 100% were filed as inconclusive
# Settings: recombinant QSOX1, HyperBlu H2O2 luminescence; at 12.5 µM; hits give high values; active = any value above zero
# Sequence of Sulfhydryl oxidase 1 (Homo sapiens) (O00391 whole entry, looked up): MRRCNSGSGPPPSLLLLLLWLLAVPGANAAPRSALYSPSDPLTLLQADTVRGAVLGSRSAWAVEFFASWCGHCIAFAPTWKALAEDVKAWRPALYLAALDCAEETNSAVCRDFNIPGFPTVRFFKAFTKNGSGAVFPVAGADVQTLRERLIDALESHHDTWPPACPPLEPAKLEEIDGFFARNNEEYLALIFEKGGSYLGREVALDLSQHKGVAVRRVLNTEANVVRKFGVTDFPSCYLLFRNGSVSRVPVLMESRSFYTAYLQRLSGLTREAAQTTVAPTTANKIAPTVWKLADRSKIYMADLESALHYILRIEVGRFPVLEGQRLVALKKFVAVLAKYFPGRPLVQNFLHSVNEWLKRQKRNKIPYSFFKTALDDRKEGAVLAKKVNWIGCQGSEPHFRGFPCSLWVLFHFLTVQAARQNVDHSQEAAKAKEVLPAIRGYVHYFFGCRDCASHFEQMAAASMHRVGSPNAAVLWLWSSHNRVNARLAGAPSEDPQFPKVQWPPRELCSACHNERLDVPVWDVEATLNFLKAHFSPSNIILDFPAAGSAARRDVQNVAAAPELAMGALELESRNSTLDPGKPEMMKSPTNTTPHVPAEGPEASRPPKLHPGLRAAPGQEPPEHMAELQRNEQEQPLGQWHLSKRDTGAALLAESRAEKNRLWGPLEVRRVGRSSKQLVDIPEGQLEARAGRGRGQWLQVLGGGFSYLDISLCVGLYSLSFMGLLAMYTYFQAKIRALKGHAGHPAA
row,Compound,inhibition
1,COc1cc(Cc2cnc(N)nc2N)cc(OC)c1OC,-13.7% (inactive)
2,CCCCCCCC/C=C\CCCCCCCC(=O)NCCc1ccc(O)c(O)c1,1.1% (active)
3,CCCNC(=O)NS(=O)(=O)c1ccc(Cl)cc1,0.5% (active)
4,CCCCCCCCCCCCCCCCCCNC(=O)OCC(COP(=O)([O-])OCC[n+]1ccsc1)OC (centres undefined),10.6% (active)
5,Cc1cccc(C)c1OCC(N)C(C)C (centres undefined),15.4% (active)
6,O=c1[nH]c2ccccc2c2ccccc12,10.9% (active)
7,C[C@]12CCC(=O)C=C1CC[C@@H]1[C@@H]2[C@@H](O)C[C@@]2(C)[C@H]1CC[C@]2(O)C(=O)CO,9% (active)
8,Nc1nc(Nc2ccccc2)nc2c1ncn2[C@@H]1O[C@H](CO)[C@H](O)C1O (some centres undefined),8.8% (active)
9,COc1cc([C@@H]2c3cc4c(cc3[C@H](O)C3COC(=O)[C@@H]32)OCO4)cc(OC)c1OC (some centres undefined),10.7% (active)
10,Nc1nc(N)c2nc(-c3ccccc3)c(N)nc2n1,-11.2% (inactive)
11,CC(=O)[C@H]1CC[C@H]2[C@@H]3CCC4=CC(=O)CC[C@]4(C)[C@H]3CC[C@]12C,12.3% (active)
12,NC(=O)c1ccc2[nH]ccc2c1,-15.5% (inactive)
13,Clc1ccc(N2CCN(Cc3c[nH]c4ncccc34)CC2)cc1,12.6% (active)
14,NCCCCN=C(N)N,15.4% (active)
15,COC(=O)C1=C(C)NC(C)=C(C(=O)OCCN(C)Cc2ccccc2)C1c1cccc([N+](=O)[O-])c1 (centres undefined),6.8% (active)
16,O=C(Nc1nc2ccccc2n1CCN1CCOCC1)c1cccc([N+](=O)[O-])c1,-17.8% (inactive)
17,Brc1ccc([C@H]2CN3CCSC3=N2)cc1,18.2% (active)
18,CC(N)C(=O)OC(C)(C)Cc1ccc(Cl)cc1 (centres undefined),5.6% (active)
19,Cc1cc(O)c2c(c1)C(=O)c1cc(O)cc(O)c1C2=O,17.7% (active)
20,O=C1NCN(c2ccccc2)C12CCN(CCCC(c1ccc(F)cc1)c1ccc(F)cc1)CC2,9.4% (active)
21,CC(C)COCC(CN(Cc1ccccc1)c1ccccc1)N1CCCC1 (centres undefined),40.1% (active)
22,CN[C@H](CC(=O)O)C(=O)O,15.9% (active)

row,Compound,inhibition
1,O=C(/C=C/c1ccc(O)c(O)c1)OCCc1ccccc1,98.9% (active)
2,O=C1CCc2cc(OCCCCc3nnnn3C3CCCCC3)ccc2N1,11.5% (active)
3,Cc1cc2c(C(C)C)c(O)c(O)c(C=O)c2c(O)c1-c1c(C)cc2c(C(C)C)c(O)c(O)c(C=O)c2c1O,74.3% (active)
4,CCC1(C)CC(=O)NC1=O (centres undefined),13.4% (active)
5,C[C@]12C=CC(=O)C=C1CC[C@H]1[C@@H]3C[C@@H](O)[C@](O)(C(=O)CO)[C@@]3(C)C[C@H](O)[C@@]12F,26.2% (active)
6,O=C(O)c1cc2cc(F)ccc2[nH]1,1% (active)
7,COc1ccccc1N1CCN(CCCNc2c(C)c(=O)n(C)c(=O)n2C)CC1,16.8% (active)
8,[Li+],6.5% (active)
9,COc1cc2c(cc1OC)C1CC(=O)C(CC(C)C)CN1CC2 (centres undefined),6.3% (active)
10,CCCCC/C=C\CC(O)/C=C/c1cccc(CC(O)CCCCO)n1 (centres undefined),-9.6% (inactive)
11,CSC(N)=NCCC[C@H](N)C(=O)O,8% (active)
12,CN1C2CCC1CC(OC(=O)C(CO)c1ccccc1)C2 (centres undefined),0.4% (active)
13,CC/C(=C(\c1ccccc1)c1ccc(OCCN(C)C)cc1)c1ccccc1,-2.1% (inactive)
14,CC(C)(C=O)Cc1cc(C(C)(C)C)c(O)c(C(C)(C)C)c1,2.8% (active)
15,CCSC(=N)N,3% (active)
16,Fc1ccc([C@@H]2CCNC[C@H]2COc2ccc3c(c2)OCO3)cc1,15.8% (active)
17,O=c1[nH]c(=O)n([C@H]2C[C@H](O)[C@@H](CO)O2)cc1Br,6.3% (active)
18,CCCCCCCCCC(=O)NC(CN1CCOCC1)[C@H](O)c1ccccc1 (some centres undefined),-17.8% (inactive)
19,CNCCCC12CCC(c3ccccc31)c1ccccc12,1.9% (active)
20,NC(N)=N[C@@H](CCC(=O)O)C(=O)O,10.9% (active)
21,NC1CCN(O)C1=O (centres undefined),30% (active)
22,O=C(c1ccc2c(c1)OCCO2)N1CCCCC1,5.6% (active)

row,Compound,inhibition
1,O=C(O)/C(=C/c1c(C(=O)O)[nH]c2cc(Cl)cc(Cl)c12)c1ccccc1,12.3% (active)
2,CN(C)C/C=C(/c1ccc(Br)cc1)c1cccnc1,-9.2% (inactive)
3,COc1cc(CC(=O)O)ccc1O,4.4% (active)
4,O=C1CCC(c2ccc(-n3ccnc3)cc2)=NN1,10% (active)
5,COc1ccc(Cc2nccc3cc(OC)c(OC)cc23)cc1OC,-10.3% (inactive)
6,CN=C(NC#N)NCCSCc1nc[nH]c1C,13.2% (active)
7,CC1CNCCN1S(=O)(=O)c1cccc2cnccc12 (centres undefined),37.4% (active)
8,NCC(O)c1ccc(O)c(O)c1 (centres undefined),43.6% (active)
9,CC1CCN=C(N)S1 (centres undefined),29.6% (active)
10,NCCc1cnc[nH]1,10.9% (active)
11,CCCCCCCCCCCCCCC[C@H](O)[C@H](N)CO,18.5% (active)
12,C[C@H]1CC2C3CCC4=CC(=O)C=C[C@]4(C)[C@@]3(Cl)[C@@H](O)C[C@]2(C)[C@@]1(O)C(=O)CO (some centres undefined),-10.3% (inactive)
13,CSc1ccc(C(=O)c2[nH]c(=O)[nH]c2C)cc1,-9% (inactive)
14,O=c1oc(Cl)c(Cl)c2ccccc12,15% (active)
15,COc1ccccc1OCC(O)CN1CCN(CC(=O)Nc2c(C)cccc2C)CC1 (centres undefined),2.7% (active)
16,COc1ccc2c(c1)CCC1C2CC[C@@]2(C)C1CC[C@@H]2NCCCCCCN1C(=O)C=CC1=O (some centres undefined),7.6% (active)
17,Cc1ccc(C(=O)Nc2ccc(S(=O)(=O)[O-])c3c2C(S(=O)(=O)[O-])=[C+]C(S(=O)(=O)O)=[C+]3)cc1NC(=O)c1cccc(NC(=O)Nc2cccc(C(=O)Nc3cc(C(=O)Nc4ccc(S(=O)(=O)[O-])c5c4C(S(=O)(=O)[O-])=[C+]C(S(=O)(=O)O)=[C+]5)ccc3C)c2)c1,17.8% (active)
18,OC[C@H]1O[C@@H](n2cnc3c(NC4CCCC4)ncnc32)C(O)[C@H]1O (some centres undefined),4% (active)
19,Cc1cc(NC2CCCCC2)nc(-n2nc(C)cc2C)n1,6.3% (active)
20,NC(=NCc1ccccc1)NC(=O)c1nc(Cl)c(N)nc1N,3.9% (active)
21,CCN1CCc2nc(N)oc2CC1,48.7% (active)
22,COC1(C2=NCCN2)COc2ccccc2O1 (centres undefined),2.6% (active)

row,Compound,inhibition
1,NC(=O)c1cc[n+](CC2=C(C(=O)O)N3C(=O)[C@@H](NC(=O)[C@@H](c4ccccc4)S(=O)(=O)[O-])[C@H]3SC2)cc1,14.6% (active)
2,Fc1ccc(CN(C2=NCCN2)c2c(Cl)cccc2Cl)cc1,-1.5% (inactive)
3,CC#C[C@]1(O)CC[C@H]2[C@@H]3CCC4=CC(=O)CCC4=C3[C@@H](c3ccc(N(C)C)cc3)C[C@@]21C,89.8% (active)
4,CCCCCC[C@@H]([C@@H](C)O)n1cnc2c(N)ncnc21,7.4% (active)
5,Cc1cc2c(cc1Cl)N(C(=O)Nc1ccc(Oc3cccnc3C)nc1)CC2,2.9% (active)
6,COc1cc2c(CCNC(C)=O)c[nH]c2cc1Cl,14.3% (active)
7,O=C1N=C(O)C(c2ccccc2)(c2ccccc2)N1,-13.4% (inactive)
8,CCCCCCC/C=C\CCCCCCCCC(=O)O,11% (active)
9,COC(=O)C1=CO[C@@H](O)[C@@H]2C(CO)=CC[C@H]12,16.3% (active)
10,NC(N)=N/N=C/c1c(Cl)cccc1Cl,-6.1% (inactive)
11,NCCc1ccc(O)c(O)c1,61.7% (active)
12,Cc1cccc(C)c1OCC(C)N (centres undefined),-6% (inactive)
13,Oc1ccc(/C=C/c2cc(O)cc(O)c2)cc1,78% (active)
14,CCCN(CCc1ccccc1)C1CCc2c(O)cccc2C1 (centres undefined),14% (active)
15,N=C(N)SCCc1cnc[nH]1,-0.5% (inactive)
16,O=C(Nc1ccccc1)c1cc([N+](=O)[O-])ccc1Cl,35.3% (active)
17,CN(C)c1nc(N(C)C)nc(N(C)C)n1,31.3% (active)
18,O=C(CCNNC(=O)c1ccncc1)NCc1ccccc1,0.1% (active)
19,COc1ccc(CCN(C)CCCC(C#N)(c2ccc(OC)c(OC)c2)C(C)C)cc1OC (centres undefined),9.1% (active)
20,CCCCCCN(CCCCCC)C(=O)Cc1c(-c2ccc(F)cc2)[nH]c2ccccc12,22.4% (active)
21,C=C/C(C)=C/[C@@]1(C)SC(=O)C(C)=C1O,13.4% (active)
22,O=C(O)CNC(=O)C(CS)Cc1ccccc1 (centres undefined),3.5% (active)

row,Compound,inhibition
1,COc1cccc(OC)c1OCCNCC1COc2ccccc2O1 (centres undefined),23.5% (active)
2,COc1cc(C(O)CO)ccc1OS(=O)(=O)O (centres undefined),2.7% (active)
3,O=c1[nH]cc(F)c(=O)[nH]1,13.9% (active)
4,CN1C(=O)CC[C@H]1c1cccnc1,3.9% (active)
5,CN1[C@@H](CC(=O)c2ccccc2)CCC[C@H]1C[C@H](O)c1ccccc1,15.5% (active)
6,O=C(c1ccc(Cl)cc1)N1CCN(c2ccc([N+](=O)[O-])c3ncccc23)CC1,24.1% (active)
7,C=CCc1ccccc1OCC(O)CNC(C)C (centres undefined),1.7% (active)
8,c1ccc([C@H]2CN3CCSC3=N2)cc1,10.2% (active)
9,COc1ccc2c(c1)c(CC(=O)O)c(C)n2C(=O)c1ccccc1,9% (active)
10,CN(C)C(=O)C(CCN1CCC(O)(c2ccc(Cl)cc2)CC1)(c1ccccc1)c1ccccc1,-0.4% (inactive)
11,O=C(O)c1cc(=O)cc(C(=O)O)[nH]1,10.2% (active)
12,NC[C@H]1O[C@@H](n2cnc3c(N)ncnc32)[C@H](O)[C@@H]1O,16.1% (active)
13,NC(CO)C(=O)NNCc1ccc(O)c(O)c1O (centres undefined),24.2% (active)
14,CN1CCc2cc(O)c(O)cc2C(c2ccccc2)C1 (centres undefined),67.4% (active)
15,CCc1ccc(/C=C2/SC(=S)NC2=O)cc1,69.4% (active)
16,CCN(CC)CCOCCOC(=O)C1(c2ccccc2)CCCC1,-2.7% (inactive)
17,Nc1nc(N)c(N=O)c(OCC2CCCCC2)n1,29.8% (active)
18,Nc1ncn([C@@H]2O[C@H](CO)[C@H](O)C2O)c(=O)n1 (some centres undefined),21.3% (active)
19,CC(=O)O[C@H]1CC2(C)[C@@H](C[C@@H](O)[C@H]3[C@@]4(C)CC[C@@H](O)[C@@H](C)[C@@H]4CC[C@@]32C)/C1=C(/CCC=C(C)C)C(=O)O (some centres undefined),15.9% (active)
20,NC(N)=Nc1nc(CSCC/C(N)=N/S(N)(=O)=O)cs1,19.1% (active)
21,N[C@@H](COP(=O)(O)O)C(=O)O,1.7% (active)
